Compound activity: PubChem BioAssay, several laboratories
Compounds with a hit are over-represented: about 28% of the library has one in this group of screens.
CYP2C19 activ: human CYP2C19 activators, primary screen, biochemical, luminescence. Cytochrome P450 2C19 (Homo sapiens), P33261. recombinant CYP2C19, luciferin-H EGE luminescence; hits give high values; 0 = fully inhibited enzyme, 1 = untreated enzyme. activation factor at 5 µM. 96,000 tested, under 10 active;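 active means activation factor of at least 2 at 5 µM in the primary screen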;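 further: 0 = wells with 2.5 mM tranylcypromine and 1 = vehicle-only wells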
PLK1 inh: human PLK1 kinase inhibitors, primary screen, biochemical, TR-FRET; inhibition, % at 10 µM; recombinant PLK1 kinase, TR-FRET peptide phosphorylation; 97,000 compounds, 0.53% hits; Serine/threonine-protein kinase PLK1 (Homo sapiens), P53350;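 active means inhibition of 50% or more in the single-concentration screen; inactive means inhibition below 50%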;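 further: 0% = DMSO max control and 100% = H-89 dihydrochloride min control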
CYP2C9 inh: blockers of cytochrome P450 2C9 activity – biochemical, luminescence, ADME assay, primary screen. P11712. CYP2C9 Supersomes, luciferin-H conversion. inhibition, % at 5 µM. 96,000 compounds, 20% hits. AID 777, 2007;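 active means blocking of liver enzyme CYP2C9 beyond about 50% at 5 µM, limit read from the data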
CYP2C9 act: human CYP2C9 activators, primary screen, biochemical, luminescence; Cytochrome P450 2C9 (Homo sapiens), P11712; activation factor at 5 µM; recombinant CYP2C9, luciferin-H conversion; hits give high values; factor 1 = untreated enzyme, 0 = blocked; 96,000 compounds, 1.4% hits;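 active means activation factor of 2 or more for CYP2C9 at a 5 µM dose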;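 further: 0 = sulfaphenazole-blocked wells and 1 = vehicle-only wells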
PLK1 PBD inh: Plk1 polo box domain binding inhibitors, primary screen, biochemical, fluorescence polarization; AID 693, 2007; inhibition, %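 (tested at about 20 µM)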; Plk1 PBD phosphopeptide binding; 97,000 compounds, 0.13% hits; in the data active means inhibition above about 34%, passing the limit was not always enough
CYP2C19 inhib: blockers of cytochrome P450 2C19 activity – biochemical, luminescence, ADME assay, primary screen. CYP2C19 Supersomes, luciferin-H EGE luminescence, 30 min. inhibition, % at 5 µM. 96,000 compounds, 21% hits;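 active means CYP2C19 inhibition above a set limit at 5 µM in the primary screen, cut at about 50% in these data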;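 further: plate controls were negative control wells for no effect and 2.5 mM tranylcypromine positive control for full effect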
The depositor's hits bear a star; . = no result given.

SMILES	CYP2C19 activ	PLK1 inh	CYP2C9 inh	CYP2C9 act	PLK1 PBD inh	CYP2C19 inhib
CC(=O)Nc1ccc(S(=O)(=O)NNC(=O)c2cccc3ccccc23)cc1	0.7	-7	62*	0.4	-8	33
CC(=O)N1CCN(S(=O)(=O)c2ccc(C)cc2)C1c1ccc(N(C)C)cc1 (stereo not given)	0.6	-5	2	1	17	44
CC1C/C(=N\NC(=S)NCc2ccccc2)CC(C)(C)C1 (stereo not given)	0.7	-2	-8	1.1	11	26
O=C(CSc1nc(O)cc(=O)n1-c1ccccc1)NC1CCCCC1	1	2	18	0.8	2	-5
Cc1nc(-c2cccc(S(=O)(=O)N3CCCCCC3)c2)cs1	0.1	-1	66*	0.3	-3	95*
COC(=O)C1=C(C)OC(N)=C(C#N)C1c1cccnc1 (stereo not given)	1	-9	8	0.9	4	4
O=C(c1ccc(F)cc1F)N1CCN(c2ncccn2)CC1	0.6	-1	-3	1	-3	44
CCc1ccc(N(C(C)=O)C2C=CS(=O)(=O)C2)cc1 (stereo not given)	0.7	-13	12	0.9	7	27
O=C(c1ccccc1)N1CCN(Cc2ccccc2Br)CC1	0	-8	76*	0.2	-20	98*
CC1(C)CC(=O)C(Sc2nnc(-c3ccc(O)cc3)n2CC2CCCO2)C(=O)C1 (stereo not given)	0.9	-7	1	1	17	6
Clc1ccccc1OCCn1cnc2ccccc21	0.2	.	69*	0.3	.	80*
COc1cccc(-c2nnc(SCC(=O)Nc3cc(C)on3)n2C)c1	0.7	-5	10	0.9	-5	34
CCCN(CCC)C(=O)CC(c1ccccc1)c1cc(Br)ccc1O (stereo not given)	0.6	-20	42	0.6	-29	43
Cc1cc(C)nc(N2CCCC(C(=O)Nc3nnc(C(C)C)s3)C2)n1 (stereo not given)	.	-28	.	.	-3	.
O=C(Nc1cccc(-c2nc3cc(Cl)ccc3o2)c1)C1CCCO1 (stereo not given)	0.5	-11	71*	0.3	-11	48
Cc1cc(C(=O)N2CCN(c3cccc(Cl)c3)CC2)c(C)o1	0.6	-7	60*	0.4	5	42
C=C(C)Cn1c(SCC(=O)O)nnc1-c1ccc(OC)cc1	1.1	0	-13	1.1	9	-15
COn1c(SC2CCCCC2)nc2ccccc2c1=O	0.2	-17	82*	0.2	-24	78*
Cc1ccc(NC(=O)CS(=O)CC(=O)N(CC(=O)NC2CCCC2)c2cc(C)ccc2C)cc1 (stereo not given)	0.7	-10	71*	0.3	-5	35
O=C(NCc1ccc(F)cc1)c1cc2n(n1)C(C(F)(F)F)CC(C1CC1)N2 (stereo not given)	0.6	-3	40	0.6	-28	42
COc1ccc(C(=O)CSc2nc3ccccc3n2CC(=O)c2ccccc2)cc1	0.5	-7	76*	0.2	5	54*
C=CCn1c2ccccc2c2nnc(SCC(=O)NC(C(=O)OC)C(C)C)nc21 (stereo not given)	0	-10	90*	0.1	9	100*
CC1(C)CC(n2c(NCCO)nc3c(c2=O)C2(CCCC2)Cc2ccccc2-3)CCO1 (stereo not given)	0.2	.	84*	0.2	.	84*
COc1ccc(CNC(=O)COc2ccc(S(=O)(=O)NC(C)C)cc2)cc1	0.3	-8	86*	0.1	-6	68*
CC1(c2ccccc2)NC(=O)N(CC(=O)NC(=O)NC2CCCC2)C1=O (stereo not given)	0.5	3	21	0.8	-4	53*
CCOC(=O)c1c(=O)n(O)c2ccc(C)cc2[n+]1[O-]	1.2	-3	-18	1.2	-5	-15
O=C(Nc1ccccc1C(=O)OCC(=O)N1CCc2ccccc2C1)c1ccco1	0.3	-7	87*	0.1	2	65*
O=C(CSCc1nc2ccccc2[nH]1)Nc1ccc2ccccc2c1	0.7	-10	58*	0.4	-24	32
